In the library only some 1.7% were active in any assay of this set; here they are far more common.
LYPLA2 counter – LYPLA2 inhibitors, primary screen, counter-screen for PME1 inhibitor project, biochemical, fluorescence polarization, FP-Rh probe ABPP; Acyl-protein thioesterase 2 (Homo sapiens), O95372; recombinant LYPLA2; 320,000 tested, 0.38% active; inhibition, % at 5.9 µM;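 active = inhibition above the screen-wide mean plus 3 SD, limit set per campaign, cut at about 26% in these data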;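 note: 0% = LYPLA2 with DMSO and 100% = wells lacking LYPLA2 enzyme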
GSTO1 counter – inhibitors of recombinant GSTO1, primary screen, counter-screen for RBBP9 inhibitor project, biochemical, fluorescence polarization; Glutathione S-transferase omega-1 (Homo sapiens), P78417; activity-based probe fluorescence polarization; inhibition, % at 5.96 µM; 300,000 tested, 1.1% active;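 active = inhibition above the campaign mean inhibition plus 3 SD, cut at about 35% in these data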;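 note: 0% = GSTO1-1 with DMSO and 100% = wells lacking GSTO1-1 enzyme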
Target sequence (P78417 whole entry, looked up): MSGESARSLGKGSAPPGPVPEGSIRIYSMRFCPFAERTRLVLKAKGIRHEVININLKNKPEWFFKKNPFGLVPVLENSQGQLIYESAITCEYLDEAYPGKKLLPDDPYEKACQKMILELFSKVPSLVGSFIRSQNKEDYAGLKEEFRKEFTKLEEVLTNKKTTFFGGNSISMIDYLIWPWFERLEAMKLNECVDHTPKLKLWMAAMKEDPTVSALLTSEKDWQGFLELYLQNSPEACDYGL
LYPLA1 inh – LYPLA1 inhibitors, primary screen, counter-screen for PME1 inhibitor project, biochemical, fluorescence polarization, FP-Rh probe ABPP; Acyl-protein thioesterase 1 (Homo sapiens), O75608; recombinant LYPLA1; inhibition, % at 5.9 µM; 320,000 tested, 0.16% active; AID 2174, 2009;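 active = inhibition above the mean of all tested compounds plus 3 SD, set per campaign, cut at about 14% in these data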;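 note: inhibitors block serine hydrolase probe labeling of LYPLA1 so polarization falls; 0% = enzyme with DMSO and 100% = wells lacking LYPLA1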
PAD4 FP inh – human PAD4 inhibitors, primary screen, biochemical, fluorescence polarization, 1536-well format | recombinant PAD4, RCA probe fluorescence polarization | 330,000 tested, 0.41% active | Protein-arginine deiminase type-4 (Homo sapiens), Q9UM07 | inhibition, % at 6.36 µM | AID 485272, 2010;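 active = percent inhibition above a cutoff equal to the mean of all tested compounds plus 3 SD, cut at about 15% in these data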;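 note: 0% = PAD4 with RCA probe and DMSO and 100% = probe without PAD4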
EBNA-1 inhibitor – EBNA-1 DNA-binding inhibitors, primary screen, biochemical, fluorescence polarization; inhibition, % at 14.8 µM; 300,000 tested, 0.34% active; in the data active = inhibition above about 28%
ZTA DNA inh – blocks Epstein-Barr virus ZTA, an EBNA-1 counter-screen; ZTA-DNA binding, fluorescence polarization; inhibition, % at 11 µM; 320,000 tested, 0.15% active; AID 2234; in the data active = inhibition above about 33%
Target sequence (P03206 whole entry, looked up): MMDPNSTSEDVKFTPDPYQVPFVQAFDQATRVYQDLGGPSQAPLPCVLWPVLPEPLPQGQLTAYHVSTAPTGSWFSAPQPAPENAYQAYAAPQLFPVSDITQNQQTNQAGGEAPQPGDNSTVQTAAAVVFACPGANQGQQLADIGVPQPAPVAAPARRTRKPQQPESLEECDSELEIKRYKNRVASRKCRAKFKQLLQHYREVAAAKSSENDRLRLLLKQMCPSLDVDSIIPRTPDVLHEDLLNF
Numbers without * were called inactive; . = not tested or not shown.

SMILES	LYPLA2 counter	GSTO1 counter	LYPLA1 inh	PAD4 FP inh	EBNA-1 inhibitor	ZTA DNA inh
O=[N+]([O-])c1ccccc1NC(=S)N/N=C/c1ccc(O)c(O)c1	-10	50*	-15	1	1	10
O=C1CSC2=NCN(c3ccc4c(c3)OCO4)CN12	-6	11	-3	0	-6	7
CCOC(=O)c1ccc(N2CCN(c3ccc(F)cc3)CC2)c(NC(=O)Nc2cccc(OC)c2)c1	-19	-8	-6	0	82*	-6
CCc1nnc(NC(=O)CSc2nc(C)cc(C)c2C#N)s1	0	24	-4	-2	9	17
CCOCCCNc1nc2c(C)cccn2c(=O)c1/C=C1\SC(=S)N(CC(C)C)C1=O	-3	3	2	-12	-8	-23
Cc1ccc(S(=O)(=O)CNC(=S)c2cccc(Cl)c2)cc1	2	38*	-3	2	5	7
O=C(O)c1cccc(Oc2ccc([N+](=O)[O-])cc2)c1	1	-7	-3	-6	-3	12
CCN(CC)CCN(C(=O)c1ccc(C(=O)c2ccccc2)cc1)c1nc2cc3c(cc2s1)OCO3	0	5	-1	2	-2	-11
O=C(O)c1[nH]c2ccccc2c1C(c1cc(Cl)cc([N+](=O)[O-])c1O)c1c(C(=O)O)[nH]c2ccccc12	-2	74*	-4	2	-3	11
CC(=NNC(=O)Cn1ccc(C(F)(F)F)n1)c1ccc(-n2ccnc2)cc1	.	.	.	6	.	.
CC1(OC(=O)c2ccc(Cl)nc2)C(=O)C=C2C=C(C3CC3)OC=C2C1=O (stereo not drawn)	21	24	21*	14	21	29
Oc1cc(Nc2ccccc2)cc2cccnc12	.	.	.	-10	.	.
O=C(CC1OC(=O)c2ccccc21)NNC(=O)c1ccc(F)cc1 (stereo not drawn)	0	.	-2	3	.	5
COc1ccc(NC(=O)c2ccc(C)o2)c([N+](=O)[O-])c1	4	2	0	-1	7	12
N#CC(C#N)=C(N)/C(C#N)=C/c1cc(O)c(O)c(O)c1	-8	64*	-6	-5	5	16
CCCOc1ccc(N2C(=O)CC(N(CCc3ccc(OC)cc3)C(=O)c3ccccc3)C2=O)cc1 (stereo not drawn)	-4	-4	0	-4	0	-6
Fc1ccc(C2Nc3cccc4cccc(c34)N2)cc1	-4	37*	-8	-2	-14	-9
CCc1nnc(NC(=O)CSc2ccc(-c3ccco3)nn2)s1	-4	36*	0	1	-1	-2
COc1ccc(C2=NN(c3nc(-c4ccccc4)c(CC(=O)O)s3)C(c3ccco3)C2)cc1 (stereo not drawn)	-12	-18	-11	-27	40*	-6
O=C(c1ccccc1)c1ccc2nc(-c3ccco3)c(-c3ccco3)nc2c1	6	60*	-2	-14	1	4
O=C(O)c1ccc(OCC(F)(F)F)nc1	-3	-1	-1	-1	-1	0
Cc1ccc(OCc2nnc(SCC(=O)NCc3ccco3)n2C)cc1	8	4	0	0	3	-22
COc1cc(C(C)=O)ccc1OCC(O)CNCC(O)c1ccccc1 (stereo not drawn)	3	-2	-1	5	-10	-19
O=C(c1ccccc1)c1ccc2nc(-c3ccc(NC(=O)c4ccccc4Br)cc3)[nH]c2c1	-51	-93	-32	-11	45*	-2
O=S(=O)(O)c1cccc2cccc(Nc3ccccc3)c12	1	38*	-3	2	4	-9
SMILES	LYPLA2 counter	GSTO1 counter	LYPLA1 inh	PAD4 FP inh	EBNA-1 inhibitor	ZTA DNA inh
c1ccc(C2=Nc3ccccc3SC2c2nc3ccccc3[nH]2)cc1 (stereo not drawn)	1	13	1	28*	7	15
NC(=O)C1CCN(C2=C(NS(=O)(=O)c3ccc(Br)cc3)C(=O)c3ccccc3C2=O)CC1	11	35*	0	-14	-20	6
CC1CCCCC1NC(=O)NC(=O)CCl (stereo not drawn)	5	94*	-3	2	-7	11
O=C(NCC(c1cccs1)N1CCOCC1)c1ccccc1NS(=O)(=O)c1ccc(Cl)c([N+](=O)[O-])c1 (stereo not drawn)	-11	50*	-2	-2	3	8
O=C(/C=C/c1cc[n+](CC(=O)c2ccc3cccc4c3c2CC4)cc1)c1ccc2cccc3c2c1CC3	83*	25	78*	-6	-2	1
CCCCC1OC23CCCCC2C(C#N)(C(=N)O3)C1(C#N)C#N (stereo not drawn)	2	3	5	10	-1	-12
Cc1ccc(C(C[N+](=O)[O-])c2c(-c3ccccc3O)[nH][nH]c2=O)cc1 (stereo not drawn)	4	35*	0	-6	7	-2
CC(Oc1ccc2c3c(c(=O)oc2c1)CCCC3)C(=O)NCc1cccnc1 (stereo not drawn)	1	-3	1	-1	-2	-28
COCCCNC(=O)C(C#N)c1nc2ccccc2nc1N1CCCC1 (stereo not drawn)	1	-2	1	-8	9	10
CCc1ccc(NS(=O)(=O)c2ccc(OC)c(C)c2)cc1	-2	10	0	-1	-7	-3
CSc1ccc(CNCC2CCCO2)cc1 (stereo not drawn)	7	0	3	0	3	-5
O=C(O)CCc1ccc(-c2ccc(Br)cc2)n1-c1cccc(O)c1	8	35*	0	2	6	-4
Cc1ccc2nc(NC(=O)c3ccc(N4C(=O)CCC4=O)cc3)sc2c1	-15	-9	-9	-4	35*	2
Cc1ccc(NC(=S)NNC(=S)Nc2ccc(C)cc2C)cc1	-1	47*	-1	3	9	14
CCOc1ccc(C2C=C(c3ccccc3)Nc3nnnn32)cc1 (stereo not drawn)	2	-4	2	-1	2	23
Cc1ccc(O)c(CO)n1	2	0	0	0	-11	-9
CC1(C)CC(=O)/C(=C\c2cccc([N+](=O)[O-])c2)C(C)(C)N1	-2	-3	3	3	1	-10
Cc1nc2c(ncn2-c2ccccc2)c(=O)n1NC(=O)CN1CCCCC1	2	-3	2	-4	-13	4
COC(=O)c1cc(O)cc(OC)c1C(=O)c1c(O)cc(C)cc1O	9	-1	-1	-1	1	4
Cc1ccccc1-c1nnc(SCCOc2ccc3c(C)cc(=O)oc3c2)o1	1	36*	3	-1	1	4

Screens: PubChem, The Scripps Research Institute Molecular Screening Center
